In PubChem BioAssay AID1035475 (Broad Institute, 2014):
Measured potencies and affinities stand elsewhere. Records with an inconclusive call do not appear. Active and inactive are the calls of the source.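 Rule for the calls: active = fluorescent signal drops by 40% or more, counted as a hit; inconclusive = no clear call, values can overlap the other calls; inactive = the rest, including any activity in the opposite direction.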

Test: inhibitors of fibronectin matrix deposition, dose response, AH1F cells, Alexa488-FN fluorescence, cherry-picks (AID 1035475);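 note: AH1F fibroblasts incorporating labeled fibronectin into their extracellular matrix; 0% = neutral control wells and -100% = wells without labeled fibronectin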
Details: AH1F fibroblasts, overnight; series mostly up to 35 µM; activity change, negative = inhibition: at the top concentration

SMILES	activity change, negative = inhibition
C[C@H](CO)N1C[C@H](C)[C@H](CN(C)C(=O)Nc2cccc3ccccc23)Oc2c(NC(=O)Nc3ccc(C(F)(F)F)cc3)cccc2C1=O	14.8% (inactive)
C[C@@H]1CN([C@@H](C)CO)C(=O)c2cc(-c3ccncc3)cnc2O[C@@H]1CN(C)C(=O)Cc1cccnc1	44.5% (inactive)
Cc1ccc(S(=O)(=O)N2CC[C@@H]3[C@H](CO)Nc4ccc(-c5cccc(C(=O)N(C)C)c5)cc4[C@@H]32)cc1	-8.78% (inactive)
CO[C@H]1CN(C)C(=O)c2cc(NC(=O)Nc3ccc(Cl)c(Cl)c3)ccc2OC[C@@H](C)NC[C@H]1C	19.8% (inactive)
O=C(OCC(O)C(O)COC(=O)c1ccccc1)c1ccccc1 (stereo not given)	-11.1% (inactive)
O=C(C[C@@H]1C[C@@H]2c3cc(NC(=O)c4ccc5c(c4)OCO5)ccc3O[C@@H]2[C@@H](CO)O1)NCc1ccc(Oc2ccccc2)cc1	-10.1% (inactive)
C[C@H](CO)N1C[C@H](C)[C@@H](CN(C)Cc2ccc(-c3ccccc3)cc2)Oc2ccc(NC(=O)CCCN(C)C)cc2C1=O	27% (inactive)
CO[C@@H]1CN(C)C(=O)c2cc(NC(=O)Nc3ccc(Cl)c(Cl)c3)ccc2OC[C@@H](C)NC[C@@H]1C	28.6% (inactive)
N#C[C@H]1[C@@H](c2ccccc2C2=CCCCC2)[C@@H](CO)N1S(=O)(=O)c1ccccc1	19.1% (inactive)
CN(C)C(=O)c1ccc(-c2ccc3c(c2)[C@@H]2[C@@H](CCN2C(=O)c2ccc(F)cc2)[C@H](CO)N3C)cc1	38.9% (inactive)
CN(C)C(=O)c1ccc(-c2ccc3c(c2)[C@H]2[C@H](CCN2C(=O)c2ccc(F)cc2)[C@@H](CO)N3C)cc1	21.9% [at 30 µM] (inactive)
COc1cccc(CN2CCN(C(=O)c3ccc(-c4ccccc4)cc3)CC2)c1OC	-21.9% (inactive)
C[C@H]1CN([C@@H](C)CO)C(=O)c2cc(-c3ccccc3)cnc2O[C@@H]1CN(C)Cc1ccccc1	41.3% (inactive)
C[C@@H]1CN([C@@H](C)CO)C(=O)c2cc(-c3ccccc3)cnc2O[C@@H]1CN(C)C(=O)c1cccc(F)c1	14.6% (inactive)
O=C(c1cccnc1)N1C[C@H]2[C@@H](c3ccccc31)[C@@H](CO)N2CC1CCCC1	44.1% (inactive)
C[C@H](O)C#Cc1ccc2c(c1)O[C@H](CN(C)C)[C@@H](C)CN([C@@H](C)CO)S2(=O)=O	31.3% (inactive)
COC(=O)C[C@H]1CC[C@@H]2[C@H](COc3ccc(NC(=O)Cc4cccs4)cc3C(=O)N2C)O1	10.4% (inactive)
COc1ccc(-c2csc(CCn3nc(C)cc3C)n2)cc1OC	-6.87% (inactive)

SMILES	activity change, negative = inhibition
O=C(CN1CCCC1)Nc1ccc(Oc2ccc(NC(=O)CN3CCCC3)cc2)cc1	-14.8% (inactive)
O=C(Nc1ccccc1F)N1C[C@@H]2[C@H](c3ccccc31)[C@H](CO)N2C(=O)C1CCOCC1	33.8% (inactive)
COc1ccc(C)cc1N(CC(=O)Nc1cccc(N(C)S(C)(=O)=O)c1)S(C)(=O)=O	-10.8% (inactive)
O=C(Nc1ccccc1F)N1C[C@@H]2[C@H](c3ccccc31)[C@H](CO)N2C(=O)C1CC1	28.6% (inactive)
CO[C@H]1CN(C)C(=O)c2cc(NC(=O)Nc3ccc(C(F)(F)F)cc3)ccc2OC[C@H](C)NC[C@H]1C	15.1% (inactive)
c1ccc2[nH]c(SCc3cn4cccnc4n3)nc2c1	-10.3% (inactive)
CC1(C)Cc2c(C#N)c(SCC(=O)c3ccccc3)nc(N3CCOCC3)c2CS1	-29.1% (inactive)
CN(C)C(=O)c1ccc(-c2ccc3c(c2)[C@H]2[C@H](CCN2C(=O)c2ccc(F)cc2)[C@H](CO)N3C)cc1	29.3% (inactive)
CO[C@@H]1CN(C)C(=O)c2ccc(NC(=O)c3ccc(-c4ccccc4)cc3)cc2OC[C@H](C)NC[C@H]1C	-4.34% [at 30 µM] (inactive)
Fc1cnc(N2CCN(c3ccccc3)CC2)nc1N1CCN(c2ccccc2)CC1	-16.8% (inactive)
O=S(=O)(c1cccc(F)c1)N1CC[C@@H]2[C@H]1c1cc(-c3cccc(F)c3)ccc1N[C@@H]2CO	10.5% (inactive)
C[C@@H]1CN([C@@H](C)CO)C(=O)c2cc(NC(=O)CCCN(C)C)ccc2O[C@H]1CN(C)Cc1ccc(-c2ccccc2)cc1	-2.69% (inactive)
O=C(CCC(=O)c1cccs1)NCc1cccnc1	-16.4% (inactive)
C[C@@H]1CN([C@H](C)CO)C(=O)c2cc(-c3ccccc3)cnc2O[C@@H]1CN(C)Cc1ccccc1	31% (inactive)
COCC(=O)Nc1ccc2c(c1)C(=O)N(C)[C@H]1CC[C@@H](CC(=O)NCc3ccccc3Cl)O[C@@H]1CO2	40.5% (inactive)
C[C@@H]1CN([C@H](C)CO)C(=O)c2cc(-c3ccccc3)cnc2O[C@@H]1CN(C)C(=O)c1cccc(F)c1	46% (inactive)
C=CCC[C@H](Cc1ccc(F)cc1)C(=O)OC[C@H](Cc1c[nH]c2ccccc12)NC(=O)[C@@H](CC=C)CC(=O)N[C@@H](CO)Cc1ccccc1	19.2% (inactive)
